# Compound activity deposited in PubChem by The Scripps Research Institute Molecular Screening Center.
# FBW7 activator: activators of human E3 ligase FBW7; normalized activity (activation), % at 26.1 µM; AID 1259310; AlphaScreen FBW7–phospho-cyclin E peptide binding, activator screen; hit rate 0.13% among 650,000; in the data active means normalized activity above about 1.9%;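 further: purified mutant Fbw7 with reduced substrate affinity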
# TEAD-YAP inh: TEAD-YAP interaction inhibition | HEK-TIYL cells, TEAD-Gal4/YAP UAS-luciferase luminescence | inhibition, % at 9.12 µM | AID 1259422 | hit rate 1.4% among 640,000; in the data active means inhibition above about 32%
# MITF primary: blocks human microphthalmia-associated transcription factor. O75030. AlphaScreen MITF homodimerization, bead proximity signal. inhibition, % at 2.6 µM. hit rate 0.91% among 650,000. AID 1259374; in the data active means inhibition above about 50%
# GPR151 activ: human GPR151 activation | activation, % at 11.2 µM | PathHunter beta-arrestin GPR151 cells, luminescence | hit rate 1% among 650,000 | AID 1508602 | Q8TDV0; in the data active means activation above about 4.9%
# A number is an active result; – = inactive; · = no result given; ! = not active in a repeat. Shown are actives, neighbours in structure and some others; about 3.4% of the full set was active somewhere.
SMILES,FBW7 activator,TEAD-YAP inh,MITF primary,GPR151 activ
Cc1ccc(C)c(NC(=O)CN(C)C(=O)CCl)c1,–,72.6,–,–
Cc1ccc(-c2nnc(SCC(=O)N3CCCCC3C)o2)cc1C (configuration not stated),–,–,–,–
COc1ccc(S(=O)(=O)N2CCCN(Cc3ccccc3)CC2)cc1,–,–,–,–
CCNC(=O)/C(C#N)=C/c1c(Oc2cccc(C)c2C)nc2c(C)cccn2c1=O,–,35.3,–,–
O=C(/C=C/c1ccc2c(c1)OCCO2)c1ccccc1,–,–,–,–
O=C(O)c1ccc(NC(=O)c2ccc(Oc3ccccc3)cc2)cc1,–,39,–,–
COc1cc([N+](=O)[O-])c2ncccc2c1,–,–,70,–
CS(=O)(=O)c1ccc2c(c1)NC(=O)CN2C(=O)Cc1ccccc1Cl,–,–,–,–
Cc1ccc2nc(-c3ccc(N)cc3O)oc2c1,–,–,–,–
COc1ccc2cc3c(N)nn(C(=O)c4cccnc4)c3nc2c1,–,32.3,–,–
CC1=C(C(=O)OCc2ccccc2)C(c2ccc(O)c([N+](=O)[O-])c2)C2=C(CC(c3ccccc3)CC2=O)N1 (configuration not stated),–,44.3,–,–
CN1CCN(Cc2cc(-c3ccc(F)cc3)ccc2OCC(=O)N2CCCC2)CC1,–,–,–,–
Cc1c(C(=O)NC(=S)Nc2cccnc2)oc2ccccc12,–,–,–,–
CCN1CCN(c2ncn(-c3ccc(Nc4nccc(-c5cncc(N6CCOCC6)c5)n4)cc3)n2)CC1,–,60,–,–
CCCCCOc1ccccc1/C=C1/C(=O)ON=C1c1ccccc1,–,–,62,–
CCOC(=O)c1ccc(N2C(=O)CC(Sc3nnnn3-c3ccccc3)C2=O)cc1 (configuration not stated),–,–,–,–
Cc1ccnc(NC(c2cccs2)c2ccc3cccnc3c2O)c1 (configuration not stated),–,52,–,–
COc1ccccc1N(CC(=O)NCCc1ccccc1)S(=O)(=O)c1ccc(C)cc1,–,–,–,–
CCOC(=O)c1c(NC(=O)C2CC2c2ccccc2)sc(C)c1C (configuration not stated),–,–,–,–
Cc1cccc(-n2ncc3c(NC4CCCCC4)ncnc32)c1,–,53,–,–
Cc1cc(OCC(=O)Nc2cccc(F)c2)ccc1Cl,–,–,–,–
O=c1c(-c2ccc3c(c2)OCCCO3)coc2cc(O)cc(O)c12,–,66,–,–
OC[C@H]1O[C@@H](Oc2cc(O)cc(/C=C/c3ccc(O)cc3)c2)[C@H](O)[C@@H](O)[C@@H]1O,–,–,–,–
O=C(O)C1Nc2ccc([N+](=O)[O-])cc2C2C=CCC12 (configuration not stated),–,–,85,–
CCOC(=O)C1=C(C)N=c2s/c(=C/c3cc(C)n(-c4ccc(Cl)c(Cl)c4)c3C)c(=O)n2C1c1ccc(N(C)C)cc1 (configuration not stated),–,–,–,–
SMILES,FBW7 activator,TEAD-YAP inh,MITF primary,GPR151 activ
FC(F)(F)c1ccc(Nc2nc(Nc3ccc(N4CCOCC4)cc3)c3ncn(-c4ccsc4)c3n2)cc1,–,–,–,–
COc1ccccc1N1CCN(C2CCCN(Cc3ccc(OCCO)cc3)C2)CC1 (configuration not stated),–,–,–,–
CC(=O)c1ccc2c(c1)C1C=CCC1C(c1ccc(C(=O)O)cc1)N2 (configuration not stated),–,–,67,–
CC(=O)Nc1cc(NC(C)=O)cc(C(=O)Nc2nc3c(s2)CCCC3)c1,–,52.2,–,–
O=C(O)c1cc(-c2ccc(O)c(O)c2)nc2n[nH]c(-c3ccccc3)c12,–,–,81.3,–
Cc1c(N)cccc1-c1nc2ccccc2o1,–,57,–,–
Oc1c(C(Nc2cccc(C(F)(F)F)c2)c2ccccn2)ccc2cccnc12 (configuration not stated),–,–,51,–
Cc1cc2nc(N3CCCN(Cc4c(C)nc5sccn45)CC3)nc(C)c2cc1C,–,32,–,–
COc1ccccc1Nc1nc(N2CCCCC2)ncc1F,–,–,–,–
Oc1ccc(CCNc2nc(Nc3ccc4ncccc4c3)nc3nc[nH]c23)cc1,–,45,–,–
Cc1csc(NC(=O)c2cc([N+](=O)[O-])ccc2Sc2nnnn2C)n1,–,38.9,–,–
CCOC(=O)C1CCN(/C=C2/C(=O)NC(=S)N(c3ccc(F)cc3)C2=O)CC1,–,–,–,–
Cc1cc(Nc2ccccc2)n(-c2ccc([N+](=O)[O-])cc2)n1,–,–,–,–
COc1ccc(N2CCN(Cc3ccc(Br)o3)CC2)cc1,–,–,52.5,–
CC[n+]1c(I)ccc2cc(OC)ccc21,–,–,–,–
CC(=O)Nc1ccc(Nc2nc(-c3c(C)nc4ccccn34)cs2)cc1,–,50,–,–
COCCN=C1NN=C(c2ccc(C)cc2)CS1,–,–,–,–
Cc1ccc(C(=O)O)cc1NC(=O)c1cccc(C(=O)Nc2cc(C(=O)O)ccc2C)c1,–,–,–,–
Cc1cc(C)n(CCc2nc3c4ccccc4nc(=S)n3[nH]2)n1,–,49,–,–
O=C(Nc1ccc(Br)cc1)c1cnn2ccccc12,–,32,–,–
O=C(CN1CCC(Cn2cnc3ccccc32)CC1)Nc1nc2ccc(F)cc2s1,–,56.0,–,–
Cc1ccccc1CN1C(=O)CSc2ccc(C(=O)N3CCN(c4ccccn4)CC3)cc21,–,45,–,–
CC(C)N1CC=C2C(C#N)=C(N)C(C#N)(C#N)C(c3c(F)cccc3Cl)C2C1 (configuration not stated),–,–,–,–
Cc1cc(O)cc2c1C(=O)/C(=C/c1cccnc1)O2,–,61,–,–
COc1ccc(-n2ncc3c(NC(C)(C)C)ncnc32)cc1,–,36,–,–
SMILES,FBW7 activator,TEAD-YAP inh,MITF primary,GPR151 activ
COc1ccc(CCNc2nc(Nc3cccnc3)nc3nc[nH]c23)cc1,–,41,–,–
CC1CC(C)CN(C(=O)CSC2=Nc3ccccc3C3=NC(C(C)C)C(=O)N23)C1 (configuration not stated),–,–,–,–
Cc1ccc2nc(-c3ccc(NC(=O)Cc4ccccc4)cc3)sc2c1,–,–,–,–
O=C(Nc1ccc2oc(-c3cccc4c(Br)cccc34)nc2c1)c1ccccc1[N+](=O)[O-],–,43,–,–
CCOC(=O)c1ccc2c(c1)C1C=CCC1C(c1ccc(C(=O)O)cc1)N2 (configuration not stated),–,–,68,–
CC12CC3CC(C1)CC(C(=O)Nc1nn[nH]n1)(C3)C2,–,–,–,–
O=C(OCC(=O)N1CCCCCC1)c1cc(O)c(O)c(O)c1,–,–,90.7,–
CN=c1scc(C)n1/N=C/c1ccc2c(c1)OCO2,–,–,–,–
O=C(Nc1ccc2c(c1)CCCN2C(=O)c1cccs1)NC(c1ccccc1)c1ccccc1,–,45.1,–,–
COc1ccc(-c2nnc3n2N=C(c2ccc(C)cc2)CS3)cc1OC,–,52,–,–
Cc1cccc(Cl)c1OCCCCn1ccnc1,–,–,–,–
CC(=O)n1c2c(c3ccccc31)OC(N)=C(C#N)C2c1cc(Br)ccc1F (configuration not stated),–,61,–,–
CN(C)c1ccc(/C=C(\C(N)=O)c2nc3ccccc3[nH]2)cc1,–,83,–,–
